Reference: PubChem BioAssay
Where “and” joins values, the source holds several entries; their conditions need not be identical. Equal entries are not always repeated. Where a structure was tested more than once in an assay, its records may differ in their call. Calls of active or inactive are those of the source.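 Rule for the calls, unless noted: active = inhibition at or above 50% relative to wild type and mutant plate controls; inactive = inhibition below 50%.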

Experiments:
[1] = inhibitors of TNFa-induced NFkB p65 translocation, primary screen, imaging, HUVEC, MLSMR starter and 10KST1 sets (AID 438;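 active = inhibition above 20% together with a positive visual image hit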;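 note: compound added about 3h40 before a 20 min TNFalpha stimulation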;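 for inhibition: signal is the nuclear over cytoplasmic p65 intensity ratio per well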); settings: HUVEC TNFa-induced p65 nuclear translocation; cell count: measured here: nuclei count (cytotoxicity indicator), at 2.08 µM; inhibition: at 2 µM, stronger effect = higher value, 0% TNFa-plus-vehicle, 100% no-TNFa wells
[2] = reduction of polyQ htt aggregates in cells – imaging, exon1htt(103Q)mCFP cells, high-content imaging, primary screen (AID 483;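 active = visual image review flags a hit and inhibition of aggregation exceeds 20%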;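 note: compound exposure lasted 3 days before fixation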;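 for nuclei count: percent of the per-plate median nuclei count of sample wells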); settings: exon1htt(103Q)mCFP cell line, aggregate imaging, at 2 µM; inhibition of aggregation: stronger effect = higher value; nuclei count: measured here: cell count, toxicity
[3] = endothelial E-selectin expression blockers – imaging, HUVEC, immunofluorescence, MLSMR starter and 10KST1 sets, primary screen (AID 487;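 active = visually confirmed hit in the image check and inhibition above 20%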;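 for inhibition: signal is fraction of cell area covered by stained E-selectin grains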;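 for nuclei count: 100% = median nuclei count of all wells on the same plate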); settings: HUVEC TNFalpha-induced E-selectin immunofluorescence imaging, at 2 µM; inhibition: stronger effect = higher value; nuclei count: measured here: cell number, toxicity
[4] = Primary imaging screen for DUSP6 inhibitors that restore phospho-Erk in transfected HeLa cells, chemical complementation (AID 609;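 active = compounds giving at least 50% inhibition in the cell-based MKP-3 phosphatase rescue imaging test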;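 for inhibition: phospho-Erk level distribution per well compared with pooled transfected vehicle control wells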); settings: HeLa MKP-3 transfected, phospho-Erk imaging KS statistic, at 10 µM, cells stimulated with TPA for 15 min
[5] = target: Dual specificity protein phosphatase 6 (Homo sapiens) (UniProt Q16828); experiment: as above; settings: HeLa MKP-3 transfected, phospho-Erk imaging KS statistic; at 10 µM; stronger effect = higher value; cells stimulated with TPA for 15 min
Sequence of Dual specificity protein phosphatase 6 (Homo sapiens) (Q16828 whole entry, looked up): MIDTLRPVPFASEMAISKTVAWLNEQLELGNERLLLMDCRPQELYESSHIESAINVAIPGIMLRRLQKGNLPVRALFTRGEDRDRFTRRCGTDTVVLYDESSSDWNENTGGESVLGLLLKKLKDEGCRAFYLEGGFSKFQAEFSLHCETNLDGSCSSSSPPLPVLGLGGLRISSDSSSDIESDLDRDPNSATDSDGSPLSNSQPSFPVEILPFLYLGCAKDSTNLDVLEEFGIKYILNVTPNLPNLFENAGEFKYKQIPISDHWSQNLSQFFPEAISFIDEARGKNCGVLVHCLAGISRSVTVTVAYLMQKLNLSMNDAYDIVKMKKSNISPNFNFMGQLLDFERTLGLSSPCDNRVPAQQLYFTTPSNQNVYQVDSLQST

[6] = target: Voltage-gated potassium channel subunit beta-2 (Rattus norvegicus) (UniProt P62483); experiment: inhibitors of rat Kvbeta2 reductase activity – biochemical, NADPH fluorescence, primary screen (AID 622;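 active = fluorescence slope higher than the sample average by over 3 SD, cut at about -0.22 in these data, passing the limit was not always enough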;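 note: slope of raw intensity against log time taken from 70 to 1610 s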); settings: recombinant KvBeta, 4-cyanobenzaldehyde reduction, at 10 µM, stronger effect = higher value
Sequence of Voltage-gated potassium channel subunit beta-2 (Rattus norvegicus) (P62483 whole entry, looked up): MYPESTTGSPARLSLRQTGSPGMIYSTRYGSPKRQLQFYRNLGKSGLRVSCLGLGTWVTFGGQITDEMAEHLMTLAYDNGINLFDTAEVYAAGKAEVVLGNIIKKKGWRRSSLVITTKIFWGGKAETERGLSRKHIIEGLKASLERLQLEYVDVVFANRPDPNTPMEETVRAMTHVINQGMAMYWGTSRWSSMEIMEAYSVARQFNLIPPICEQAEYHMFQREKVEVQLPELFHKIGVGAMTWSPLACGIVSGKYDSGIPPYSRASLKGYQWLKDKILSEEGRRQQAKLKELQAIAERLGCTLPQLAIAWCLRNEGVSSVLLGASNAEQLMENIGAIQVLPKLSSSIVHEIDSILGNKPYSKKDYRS

[7] = target: Voltage-gated potassium channel subunit beta-2 (Rattus norvegicus) (UniProt P62483); experiment: enhancers of rat Kvbeta2 NADPH turnover – biochemical, NADPH fluorescence, primary screen (AID 623;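 active = NADPH fluorescence slope more negative than the mean of all samples by about 3 SD, 99.7% confidence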;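 note: fluorescence intensity change per second fitted from 20 to 320 s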); settings: Recombinant KvBeta, NADPH fluorescence decrease slope, 10 min; at 10 µM; stronger effect = lower value
[8] = target: Alpha-2C adrenergic receptor (Homo sapiens) (UniProt P18825); experiment: compounds altering alpha2C-coupled GIRK flux – cell-based, HEK293 alpha2C/GIRK1/2, thallium flux, primary screen (AID 624;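 active = fluorescence slope after compound addition differing from the mean of all screened samples at 99.7% confidence, in either direction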;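 note: slope of fluorescence ratio to pre-addition baseline per second over 15 to 24 s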); settings: thallium flux BTC fluorescence, at 10 µM, actives lie on both sides
Sequence of Alpha-2C adrenergic receptor (Homo sapiens) (P18825 whole entry, looked up): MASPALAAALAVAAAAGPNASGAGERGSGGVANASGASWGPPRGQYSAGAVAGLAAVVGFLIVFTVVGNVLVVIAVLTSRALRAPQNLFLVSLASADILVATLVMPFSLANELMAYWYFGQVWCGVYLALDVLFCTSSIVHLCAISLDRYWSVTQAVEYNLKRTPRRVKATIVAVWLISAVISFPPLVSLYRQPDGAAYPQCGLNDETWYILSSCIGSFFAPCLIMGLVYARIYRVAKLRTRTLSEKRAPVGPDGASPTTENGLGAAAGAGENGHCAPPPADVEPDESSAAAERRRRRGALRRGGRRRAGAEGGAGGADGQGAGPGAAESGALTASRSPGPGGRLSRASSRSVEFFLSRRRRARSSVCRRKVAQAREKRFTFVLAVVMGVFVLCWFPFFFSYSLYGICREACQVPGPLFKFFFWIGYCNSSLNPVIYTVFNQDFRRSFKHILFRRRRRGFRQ

[9] = inhibitors of larval lipid processing in zebrafish, primary screen, whole organism, PED6 fluorescence, gall bladder and intestine (AID 686;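 active = a full or partial loss of lipid-probe fluorescence in the fish gall bladder, intestine or both, judged by eye; inactive = no fluorescence loss, or compound toxic to the fish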;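 note: larvae 5 to 7 days old with five fish per well; signal comes from phospholipase A2 cleavage of quenched PED6 carried via bile; overnight exposure to compound and PED6 before scoring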); settings: Zebrafish larvae PED6 lipid processing, fluorescence scoring; screened at 20 µM (by protocol)
[10] = loss of swimming-algae plug formation – whole organism, Chlamydomonas reinhardtii, WT vs cilia-less mutant, absorbance, 96-well, primary screen (AID 463189); settings: Chlamydomonas reinhardtii gravitaxis, OD600 absorbance, 2 days; at 10 µM; stronger effect = higher value;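 note: 0% = wild type cc124 cells in DMSO and 100% = ciliumless bld1 mutant cells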
[11] = blockers of RIG-like receptor reporter activation – cell-based, Sendai virus stimulus, luciferase, 10K MLSCN set, TLR/RLR signaling modifier project, primary screen (AID 602276;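 active = inhibition at or above 50% at 10 µM; inactive = inhibition below 50%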;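 note: firefly luciferase from ISG56 promoter only with Renilla not read in this screen; 0% = Sendai virus plus DMSO and 100% = medium plus DMSO without virus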); settings: HEK293 RL24 IRF3 luciferase reporter, at 10 µM, stronger effect = higher value
[12] = TLR3 IRF3 reporter activation blockers – cell-based, poly I:C stimulus, luciferase, 10K MLSCN set, primary screen (AID 602277;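 active = inhibition of the reporter signal at or above 50%; inactive = inhibition below 50%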); settings: HEK293-TLR3 RL24 IRF3 luciferase reporter, at 10 µM, stronger effect = higher value
[13] = measured here: cell density z-score
[14] = measured here: nuclear c-Myc green intensity z-score
[15] = measured here: nuclear pErk red intensity z-score, stronger effect = higher value

Compound	cell count [1]	inhibition [1]	inhibition of aggregation [2]	nuclei count [2]	inhibition [3]	nuclei count [3]	z-score [4, 13]	z-score [4, 14]	z-score [4, 15]	inhibition [5]	fluorescence slope [6]	NADPH fluorescence slope [7]	slope [8]	outcome [9]	inhibition [10]	inhibition [11]	inhibition [12]
CC(=O)O[C@H]1C[C@@H]2CC[C@@H]3[C@H](CC[C@@]4(C)[C@H]3C[C@H]([N+]3(C)CCCCC3)[C@@H]4OC(C)=O)[C@@]2(C)C[C@@H]1[N+]1(C)CCCCC1	612	0.4% (inactive)	-15.2% (inactive)	115%	-24.6% (inactive)	114%	-0.612	0.0914	0.638	7.39% (inactive)	-0.45 (inactive)	2.4e-05 (inactive)	0.00404 (inactive)	inactive	0.263% (inactive) and 18.9% (inactive)	21.9% (inactive)	31.6% (inactive)
c1cc2c(cc1C1=Nn3c(nnc3C3CCCCC3)SC1)OCO2	636	-0.8% (inactive)	5.8% (inactive)	31.9%	-52.3% (inactive)	113%	-0.24	0.613	-0.0709	-6.06% (inactive)	-0.481 (inactive)	-8.1e-05 (inactive)	0.00571 (inactive)	inactive	-5.58% (inactive)	25.1% (inactive)	31% (inactive)
CCC(=O)Oc1ccc(C(CC)C(CC)c2ccc(OC(=O)CC)cc2)cc1 (stereo not given)	548	-8% (inactive)	-5.4% (inactive)	107%	-70.7% (inactive)	132%	-1.07	0.0699	1.82	-4.44% (inactive)	-0.48 (inactive)	1.7e-05 (inactive)	0.0054 (inactive)	inactive	0.847% (inactive)	12.9% (inactive)	33.2% (inactive)
O=C(O)CN(c1ccccc1)C1SC(=O)NC1=O (stereo not given)	606	-0.1% (inactive)	5.9% (inactive)	107%	-50.9% (inactive)	140%	-0.0323	-0.911	0.397	16.1% (inactive)	-0.506 (inactive)	-3.4e-05 (inactive)	0.00506 (inactive)	inactive	31.8% (inactive)	11.9% (inactive)	13.7% (inactive)
CCOC(=O)CCC(=O)O[C@H]1[C@H](O[C@@H]2[C@@H](C)[C@H](O[C@H]3C[C@@](C)(OC)[C@@H](O)[C@H](C)O3)[C@@H](C)C(=O)O[C@H](CC)[C@@](C)(O)[C@H](O)[C@@H](C)C(=O)[C@H](C)C[C@@]2(C)O)O[C@H](C)C[C@@H]1N(C)C	569	-5.3% (inactive)	0.8% (inactive)	105%	-62.2% (inactive)	115%	-0.734	-0.933	0.00972	-4.44% (inactive)	-0.495 (inactive)	-5.4e-05 (inactive)	0.0056 (inactive)	inactive	64.6% (active)	20.3% (inactive)	31.3% (inactive)
CC(C)NCC(O)COc1ccc(CCOCC2CC2)cc1 (stereo not given)	564	-5.6% (inactive)	10.6% (inactive)	102%	-146% (inactive)	119%	-0.149	0.261	0.0924	1.48% (inactive)	-0.454 (inactive)	-2.4e-05 (inactive)	0.0053 (inactive)	inactive	7.04% (inactive) and 48.4% (inactive)	12.5% (inactive)	37.3% (inactive)
CN(C)[C@@H]1C(=O)C(C(N)=O)=C(O)[C@@]2(O)C(=O)C3=C(O)c4c(O)ccc(Cl)c4[C@@H](O)[C@H]3C[C@@H]12	524	-3% (inactive)	77.8% (active)	96.8%	-35.1% (inactive)	93%	0.892	0.579	-1.42	9.37% (inactive)	-0.537 (inactive)	-2.5e-05 (inactive)	0.00572 (inactive)	active; no signal in intestine only	54.1% (active) and 88% (active)	17.1% (inactive)	24.2% (inactive)
Cc1nc2sccn2c(=O)c1CCN1CCC(=C(c2ccccc2)c2ccc(F)cc2)CC1	635	-7.7% (inactive)	5% (inactive)	114%	-100% (inactive)	123%	-1.15	0.767	0.616	17.3% (inactive)	-0.433 (inactive)	-1.2e-05 (inactive)	0.00383 (inactive)	inactive	24.7% (inactive) and 164% (active)	18.4% (inactive)	19.4% (inactive)
Cc1cccc(C)c1NC(=O)C1CCCCN1C (stereo not given)	662	-8.2% (inactive)	-22% (inactive)	108%	-104% (inactive)	139%	1.2	-0.238	0.358	3.45% (inactive)	-0.488 (inactive)	-4.1e-05 (inactive)	0.00459 (inactive)	inactive	3.16% (inactive)	12.7% (inactive)	35.5% (inactive)
CC1=C(/C=C/C(C)=C/C=C/C(C)=C/C(=O)O)C(C)(C)CCC1	678	3.5% (inactive)	-22.6% (inactive)	97.6%	-69% (inactive)	121%	-0.898	1.94	-1.68	19% (inactive)	-0.448 (inactive)	-4.4e-05 (inactive)	0.00401 (inactive)	inactive	8.28% (inactive) and -12% (inactive)	-11.8% (inactive)	-27.2% (inactive)
